PubChem BioAssay (EPA / NIEHS)
Values joined by “and” are separate entries in the source; they are usually repeats but may differ in a detail not shown here. Equal values may be shown once. Active and inactive are the calls of the source. The calls were made as follows: active = hit-call score of the fitted dose curve at least 0.9, where 1 is the maximum; inactive = score below 0.9.

Read-out: Interleukin-1 alpha (IL1a), IL1A (gene 3552)
Experiment: BSK_BE3C_IL1a: BioMAP Diversity Plus: BE3C Assay for Interleukin-1 alpha (IL1a) Biomarker Activity (AID 2283016)
Conditions: primary human bronchial epithelial cells; actives raise or lower the signal
How it was run: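 BE3C primary human bronchial epithelium; cpd 24 h; IL-1a by ELISA; bidirectional fit vs DMSO; parallel SRB (0.1% SRB, 10% TCA fix, 560 nm) for cytotoxicity.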

With `COC1=CC(=O)C[C@@H](C)[C@]12Oc1c(Cl)c(OC)cc(OC)c1C2=O` as the compound, how does the outcome read?
Its outcome is “inactive”.

For `CCCCc1oc2ccccc2c1C(=O)c1cc(I)c(OCCN(CC)CC)c(I)c1`, which AC50 is on record?
The AC50 was 17.1 µM (active).

`Oc1c(Cl)cc(Cl)cc1Sc1cc(Cl)cc(Cl)c1O` was tested. Which AC50 did it give?
The AC50 was 7.68 µM (active) and 8.04 µM (active).

Which outcome does the source give for `Cc1ccc(C(=O)c2ccccc2)cc1` here?
The outcome was “inactive”.

With `CN(CCO)S(=O)(=O)C(F)(F)C(F)(F)C(F)(F)C(F)(F)C(F)(F)C(F)(F)C(F)(F)C(F)(F)F` as the compound, how does the outcome read?
The outcome was “inactive”.

For `OCC(CO)(CBr)CBr`, which outcome is on record?
The outcome was “inactive”.

Which outcome does the source give for `CC[N+](CC)(CC)Cc1ccccc1` here?
Its outcome is “inactive”.

With `O=P(O)(O)CCC(F)(F)C(F)(F)C(F)(F)C(F)(F)C(F)(F)C(F)(F)F` as the compound, how does the outcome read?
The outcome was “inactive”.

`N=C(N)c1ccc(OCCCCCOc2ccc(C(=N)N)cc2)cc1` was tested. Which outcome did it give?
Its outcome is “inactive”.

For `O=C(O)CCC(F)(F)C(F)(F)C(F)(F)C(F)(F)C(F)(F)F`, which outcome is on record?
Its outcome is “inactive”.

With `O=C1c2ccc(O)c(O)c2C(=O)c2c(O)ccc(O)c21` as the compound, how does the outcome read?
Its outcome is “inactive”.

For `C=COC(=O)C(C)(C)CCCCCC`, which AC50 is on record?
The AC50 was 34.9 µM (active).

For `Cc1[nH]nc2c1N=C(c1ccccc1Cl)c1cc([N+](=O)[O-])ccc1N2`, which AC50 is on record?
The AC50 was 7.77 µM (active).

Which outcome does the source give for `OCC(F)(F)C(F)(F)C(F)(F)C(F)(F)C(F)(F)C(F)(F)C(F)(F)C(F)(F)C(F)(F)C(F)(F)C(F)(F)F` here?
Its outcome is “inactive”.
